Hit rate of the full screen: of about 240,000 compounds, about 15 (0.006%) were called active. Calls follow the shape of the dose curve; as a rule, active = well fitted inhibition curve with a large enough effect; inconclusive = small, poorly fitted or top-dose-only effect, or effect the other way, or another doubt; inactive = no such curve, though single readings can be large or run the other way. The list is a sample of the results. Where a SMILES comes first, the peptide text is derived from it.
biological target: Lysosomal alpha-glucosidase (Homo sapiens) (UniProt P10253); assay: qHTS Assay for Inhibitors and Activators of Human alpha-Glucosidase From Spleen Homogenate; conditions: 4-MU-alpha-glucoside fluorescence; series mostly up to 79.9 µM; activity change, negative = inhibition: at the top concentration;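 also: 0% = enzyme with vehicle and -100% = no enzyme basal signal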
Source text: NIH Chemical Genomics Center [NCGC] NIH Molecular Libraries Probe Production Centers Network [MLPCN] MLPCN Grant: R03 MH084841-01 Assay Submitter (PI): Wei Zheng NCGC Assay Overview: Alpha-glucosidase is responsible for the hydrolysis of terminal, non-reducing 1,4-linked alpha-D-glucose residues, which releases alpha-D-glucose. It is a lysosomal hydrolase that is required for the degradation of a small percentage (1-3%) of cellular glycogen in humans. Deficiency of this enzyme results in glycogen-storage disease type II (GSDII), also referred to as Pompe disease, an autosomal recessive disorder. Structurally normal glycogen is accumulated in the lysosomes and cytoplasm in affected patients, primarily in muscle tissues. Excessive glycogen storage within lysosomes may interrupt normal functioning of other organelles and leads to cellular injury. In turn, this leads to enlargement and dysfunction of the entire organ involved (eg: cardiomyopathy and muscle weakness). It has been reported that the improper folding and trafficking of alpha-glucosidase resulting from genetic mutations may account for a significant number of Pompe patients. […] We optimized this alpha-glucosidase assay in 1536-well plate format for identification of novel small molecule inhibitors or activators with structures other than the sugar analogs in order to develop new pharmacological chaperones. In particular, this assay is directed towards discovering compounds active in a more natural setting, tissue homogenate, that may have been missed by screens of the purified enzyme under more stringent conditions.
NCGC Assay Protocol Summary: This is a fluorogenic enzyme assay with 4-methylumbelliferyl-alpha-D-glucopyranoside as the substrate and human spleen homogenate containing alpha-glucosidase as the enzyme preparation. Upon hydrolysis of this fluorogenic substrate, the resulting product, 4-methylumbelliferone (which excites at 365 nm and emits at 440 nm) can be detected by a fluorescence plate reader. Data were normalized to the controls for basal activity (without enzyme) and 100% activity (with enzyme). The AC50 values were determined from concentration-response data modeled with the standard Hill equation. Assay buffer: 50 mM citric acid (titrated with potassium phosphate to pH 5.0), 0.01% Tween-20 (pH 5.0 is an optimal condition for this enzyme assay) 1536-well assay protocol for the alpha-glucosidase from human spleen homogenate: (1) Add 2 ul/well spleen homogenate (1 ug) (2) Add 23 nL compounds in DMSO solution. The final titration was 0.5 nM to 58 uM. (3) Add 2 ul of substrate (1 mM final) (4) Incubate at 37 C for 40 min (5) Add 2 ul stop solution (1M NaOH and 1M Glycine mixture, pH 10) (6) Detect the assay plate in a ViewLux plate reader (PerkinElmer) with Ex=365 nm and Em=440nm. Keywords: Alpha-glucosidase, Pompe Disease, pharmacological chaperone, chaperone therapy, high throughput screening, alpha-glucosidase inhibitor, MLSMR, MLSCN, NIH Roadmap, qHTS and NCGC

Activity change, negative = inhibition, inactive:
Cc1nc(-c2ccccc2)sc1-c1nc(-c2ccccc2)ncc1S(=O)(=O)c1ccccc1 -0.37%
CO[C@@]12[C@@H](COC(N)=O)C3=C(C(=O)C(C)=C(N)C3=O)N1C[C@@H]1N[C@@H]12 -0.0282%
Cc1ccc2nc(/C(C#N)=C\c3ccc(OC(=O)c4cccs4)cc3)[nH]c2c1 -2.6%
COc1c(O)c2c(=O)cc(OC)c3c4c(OC)cc(=O)c5c(O)c(OC)c6c(c(c1C[C@@](C)(O)[C@H]6C(C)=O)c23)c54 -8.94%
Clc1ccc(C[n+]2cc(-c3ccc(Cl)cc3)n3c2CCC3)cc1 -3.89%
COc1ccc(NC2=CC(=S)NC(C)(C)C2)cc1 0.55%
O=C(NCC1CC1)C1(C(F)(F)F)C/C(=C\CCO)CCCO1 (stereo not given) 3.72%
COc1cc2[nH]c(=O)n(Cc3ccc(C(=O)NC4CCN(Cc5ccccc5)CC4)cc3)c(=O)c2cc1OC -0.526%
COC(=O)C(CC(C)C)NS(=O)(=O)c1cc(Br)ccc1Br (stereo not given) 3.71%
C=C1CCN(Cc2ccc(OC)cc2)S(=O)(=O)c2ccccc21 -11.5%
CCOc1cc(C2C(C(=O)OC(C)C)=C(C)NC3=C2C(=O)CCC3)cc([N+](=O)[O-])c1O (stereo not given) 1.08%
Cc1ccccc1N/C(SCc1ccc(Cl)cc1)=C(/C#N)C(N)=O 3.19%
Cc1c(-c2ccccc2)n[nH]c1C(=O)N=Nc1c(O)[nH]c2ccccc12 -7.29%
Cc1cc(C)c(NC(=O)CN2C(=O)NC(Cc3ccccc3)C2=O)c(C)c1 (stereo not given) 1.21%
CC(=O)c1c(N2CCN(c3ccc(F)cc3)CC2)nc(=S)n(-c2ccccc2)c1C 6.73%
O=C(CP(=O)(c1ccccc1)c1ccccc1)N1CCOCC1 -1.35%
Cc1nn(CCOc2ccc(Br)cc2)c(C)c1[N+](=O)[O-] 5.99%
COc1cc(OC)c2c(C)cc(=O)oc2c1C(CCN1CCCCC1)c1ccc(N(C)C)cc1 (stereo not given) 2.28%
Cc1ccc(-c2nc(C)sc2CC(=O)OCC(=O)Nc2c(F)cccc2F)cc1 0.406%
CCCCCCCC[C@@H](O)/C=C/C=C/C=C\[C@@H](O)CCCC(=O)O 1.53%
COc1ccc(CN2CCC(=O)c3ccccc3S2(=O)=O)cc1 -5.9%
COc1ccc(C2CC(O)(c3ccccc3)Oc3cc(C)cc(C)c32)cc1 (stereo not given) -2.15%
COC(=O)[C@@]1(C)C=C[C@@H](Cc2ccccc2)N1C(C)=O -11.6%
O=C(C1CCN(c2nnc(-n3cccc3)s2)CC1)N1CCc2ccccc2C1 -3.74%
O=C(CSc1ccccn1)Nc1nc2c(ccc3ccccc32)s1 -2.23%
CC(C)C(NS(=O)(=O)c1ccc(-c2ccc(Br)cc2)cc1)C(=O)O (stereo not given) 9.33%
C[C@@H](O)[C@@H]1NC(=O)[C@H](CCCCN)NC(=O)[C@H](Cc2c[nH]c3ccccc23)NC(=O)[C@H](Cc2ccccc2)NC(=O)[C@H](Cc2ccccc2)NC(=O)[C@H](CC(N)=O)NC(=O)[C@H](CCCCN)NC(=O)[C@@H](NC(=O)[C@@H]2CCCN2)CSSC[C@@H](C(=O)N[C@@H](CCCCN)C(=O)O)NC(=O)[C@H](CO)NC(=O)[C@H](CO)NC(=O)[C@H](Cc2ccccc2)NC1=O (HELM PEPTIDE1{P.C.K.N.F.F.W.K.T.F.S.S.C.K}$PEPTIDE1,PEPTIDE1,2:R3-13:R3$$$V2.0) 6.58%
CSc1ccccc1N1CCN(CCCCCC(=O)NC2CCCc3ccccc32)CC1 (stereo not given) -1.62%
CC[C@H](C)[C@H](NC(=O)[C@H](Cc1ccc(O)cc1)NC(=O)[C@@H](NC(=O)[C@H](CCCN=C(N)N)NC(=O)[C@@H](N)CC(=O)O)C(C)C)C(=O)N[C@@H](Cc1cnc[nH]1)C(=O)N1CCC[C@H]1C(=O)N[C@@H](Cc1ccccc1)C(=O)O -2.98%
Cc1ccc2c(c1)C(c1ccccc1)N(C(=O)c1ccc(S(=O)(=O)N3CCOCC3)cc1)CC(=O)N2 (stereo not given) 3.75%
COC(=O)[C@@]1(Cc2ccccc2)[C@H]2c3cc(C(=O)N(C)C)n(CCSCCO)c3C[C@H]2CN1C(=O)c1ccccc1 0.272%
Cc1ccc(CNC(=O)C2(C(F)(F)F)C/C(=C\CCO)CCCO2)o1 (stereo not given) -3.58%
O=C(c1cc(C(F)(F)F)cc(C(F)(F)F)c1)N1CCC2(CCCN(c3ccccn3)C2)CC1 2.45%
CCCN1CCC(=O)N(C(CSc2ccc(OC)cc2)Cc2ccccc2)CC1 (stereo not given) -8.71%
CCCCNC(=S)N/N=C1\CCCCc2ccccc21 -7.3%
C=CCCN(C(Cc1ccccc1)C(=O)OC)S(=O)(=O)c1cc(Br)ccc1Br (stereo not given) 0.718%
Cc1ccccc1Nc1scc(-c2ccc(Br)cc2)[n+]1-c1ccccc1C -4.94%
Cc1nc(C(=O)N2CCCC(C(=O)c3ccc(Cl)cc3)C2)cs1 (stereo not given) 1.42%
CC1=CC(=C(C#N)c2nc3ccccc3s2)C=C(C)N1c1ccc(F)cc1F 1.11%
Cc1cc(C(=O)OCC(=O)Nc2nccs2)c2ccccc2n1 2.11%
O=C1NC(=Nc2ccc(Cl)cc2)SC1Cc1cccc(Cl)c1Cl (stereo not given) -5.67%
Cc1ccc(S(=O)(=O)N(CC(=O)Nc2cccc([N+](=O)[O-])c2)Cc2ccc(Cl)cc2)cc1 2.83%
COc1ccc(C2=Nc3cc(C)ccc3OC2)cc1 -4.38%
CCOC(=O)Cn1c(=O)sc2cccc(Cl)c21 -7.95%
CCN(CC)CCNC(=O)c1sc2ncn(CC(=O)Nc3ccc(C)c(Cl)c3)c(=O)c2c1C -3.52%
Cc1cccc2c1-c1sc(C(=O)NCCCN3CCc4ccccc4C3)cc1CO2 18.1%
O=C1/C(=C/c2coc3ccc(O)cc3c2=O)SC(=S)N1c1ccccc1 4.43%
CC[C@H](C)[C@H](NC(=O)[C@H](CCCNC(=N)N)NC(=O)[C@H](CCCNC(=N)N)NC(=O)[C@H](CC(C)C)NC(=O)[C@H](Cc1ccccc1)NC(=O)CNC(=O)CNC(=O)[C@@H](N)Cc1ccc(O)cc1)C(=O)N[C@@H](CCCNC(=N)N)C(=O)N1CCC[C@H]1C(=O)N[C@@H](CCCCN)C(=O)N[C@@H](CC(C)C)C(=O)N[C@@H](CCCCN)C(=O)N[C@@H](Cc1c[nH]c2ccccc12)C(=O)N[C@@H](CC(=O)O)C(=O)N[C@@H](CC(N)=O)C(=O)N[C@@H](CCC(N)=O)C(=O)O -9.54%
COc1ccc(-c2ccc(C3C4C=CCCC4(C)C(=O)N3Cc3ccccc3)c(F)c2)cc1OC (stereo not given) -2.95%
Cc1ccc(-n2c(SCC(=O)N3c4ccccc4Sc4ccccc43)nnc2-c2ccncc2)cc1 -8.44%

Reference: PubChem BioAssay AID2112 (National Center for Advancing Translational Sciences (NCATS), 2009)
